Laboratory results from PubChem BioAssay AID493045 (Broad Institute, 2011).
Potency and affinity values are given separately. A number with no mark means an inactive call.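 The calls were made as follows: active = viability loss with fitted half-maximal dose at or below ten times the top valid dose; inconclusive = flat loss of 30 to 70 percent, or a poor fit; inactive = flat within 30 percent, weak potency, or rising signal.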

Experiment: HRAS-V12 fibroblast viability reduction – cell-based, Alamar Blue, dry powder, Ras selective lethality project, primary screen (AID 493045)
Settings: BJeLR (HRASV12) fibroblasts viability, 48 h; series mostly up to 45 µM; activity change, negative = viability loss: at the top concentration
In the case of `COCC(=O)N(c1ccc(OC)c(Cl)c1)C(C(=O)NCCc1ccccc1)c1cccs1` (stereo unspecified), the “activity change, negative = viability loss” value is reported as 1.62%.
For `O=C(c1[nH]ncc1[N+](=O)[O-])N1CCN(C(c2ccccc2)c2ccccc2)CC1`, the “activity change, negative = viability loss” value was 0.972%.
With `COc1ccc(N(C(=O)[C@@H](C)Cl)C(C(=O)NCCc2ccccc2)c2cccs2)cc1Cl` (stereo partly specified) the “activity change, negative = viability loss” value was -1.18%.
For `CCC(=O)N(c1ccc(OC)c(Cl)c1)C(C(=O)NCCc1ccccc1)c1cccs1` (stereo unspecified), the “activity change, negative = viability loss” value was 0.399%.
With `COc1ccc(N(C(=O)CSc2ncccn2)C(C(=O)NCCc2ccccc2)c2cccs2)cc1Cl` (stereo unspecified) the “activity change, negative = viability loss” value was 13.6% [at 38 µM].
In the case of `COc1ccc(N(C(=O)CO)C(C(=O)NCCc2ccccc2)c2cccs2)cc1Cl` (stereo unspecified), the “activity change, negative = viability loss” value is reported as 4.42%.
